Experimental data published in PubChem BioAssay (NCI).
This is part of a sample that, as a whole, favours compounds with a hit. Of some 83,000 tested, about 20% had one in any assay.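 Growth was measured after 48 h exposure to one concentration of compound in 96-well plates. Values under 10 count as active.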 The source made the active and inactive calls.

tested on: SK-OV-3 ovarian; assay: NCI-60 one-dose screen, 48 h (100 = growth as untreated, 0 = no growth, -100 = all killed); conditions: 10 µM unless noted

| SMILES | growth |
| --- | --- |
| Clc1ccc2c(NCCNc3nc(-c4ccccc4)cc(-c4ccccc4)n3)ccnc2c1 | 83.6% (inactive) |
| Cc1ccc(N(CC(=O)Nc2ccc(S(=O)(=O)N3CCC(N4CCCC4)CC3)cc2)S(=O)(=O)c2ccc(Cl)cc2)cc1 | 96.9% (inactive) |
| Oc1ccc(Nc2ccccc2)cc1 | 97.9% (inactive) |
| CCCCCCCCNc1cccc2c1C(=O)c1ccccc1C2=O | 108% (inactive) |
| Cc1cc(N(CCCNc2ccnc3cc(Cl)ccc23)Cc2ccco2)nc(N2CCN(C)CC2)n1 | 98% (inactive) |
| C=C1C(=O)O[C@H]2[C@H]1CC/C(Cn1cc(-c3ccc(OC)cc3)nn1)=C\CC[C@@]1(C)O[C@@H]21 | 120% (inactive) |
| O=c1[nH]c2c3ccncc3cc(-c3cccc(Cl)c3)c2c2cnccc12 | 51.9% (inactive) |
| O=C1CNCCN1 | 112% (inactive) |
| COc1ccc(/C=C/C(=O)NCC(C)O)cc1 (stereo not drawn) | 87.8% (inactive) |
| O=C1Nc2ccccc2/C1=C/c1cn(CCCn2c3ccccc3c(=O)c3ccccc32)c2ccccc12 | 86.6% (inactive) |
| Cn1cc(-c2csc(-c3c[nH]c4ccc(F)cc34)n2)c2cccnc21 | 64.6% (inactive) |
| Cc1cc(Cl)nc(N(CCCNc2ccnc3cc(Cl)ccc23)Cc2ccco2)n1 | 40.8% (inactive) |
| COc1cc(/C=C/c2cc(/C=C/c3ccc(O)c(OC)c3)n(-c3ccc(Cl)cc3)c(=O)n2)ccc1O | 89.7% (inactive) |
| CC1(c2ccccc2)OC1C(=O)O (stereo not drawn) | 117% (inactive) |
| COc1cc(/C=C2\C(=O)N(CC(O)COc3cc(O)c4c(=O)cc(-c5ccccc5)oc4c3)c3ccccc32)cc(OC)c1O (stereo not drawn) | 111% (inactive) |
| Oc1cccc2oc(=S)[nH]c12 | 108% (inactive) |
| COc1ccc2c(c1)c(-c1nc(-c3c[nH]c4ncccc34)cs1)cn2CCN | 60.7% (inactive) |
| C=C(C)[C@@H]1CC[C@]2(C(=O)N3CCCNCC3)CC[C@]3(C)[C@H](CC[C@@H]4[C@@]5(C)CCC(=O)C(C)(C)[C@@H]5CC[C@]43C)[C@@H]12 | 106% (inactive) |
| Cc1ccc(NC2CC(=O)N(c3c(C)cc(C)cc3C)C2=O)c(C)c1 (stereo not drawn) | 121% (inactive) |
| CC1c2ccccc2N(S(=O)(=O)c2ccccc2)C1C (stereo not drawn) | 91.2% (inactive) |
| Nc1ccc(Cl)cn1 | 93.6% (inactive) |
| CCc1nnc(NC(=O)c2ccoc2COc2ccccc2)s1 | 75.9% (inactive) |
| Nc1c2c(nc3ccc(Br)cc13)CC(c1ccccc1)CC2=O (stereo not drawn) | 63.6% (inactive) |
| CC(C)(C)n1cc(-c2ccnc(NCCCNS(=O)(=O)c3ccc(Cl)cc3)c2)c(-c2cccc(F)c2)n1 | 91.7% (inactive) |
| COc1cc(/C=N/NC(=S)NNC(=S)NC2CCCCC2)cc(OC)c1OC | 110% (inactive) |
| Cc1cc(N(CCCNc2ccnc3cc(Cl)ccc23)Cc2ccco2)nc(Cl)n1 | 58.7% (inactive) |

tested on: IGROV1 ovarian; assay: as above; conditions: 10 µM unless noted

| SMILES | growth |
| --- | --- |
| COc1cc2c3c(c4c5ccccc5[nH]c4c2c(OC)c1OC)C(=O)N(O)C3=O | 9.03% (active) |
| Cc1cc2nc3c4cc(O)ccc4n(CCN(C)C)c3nc2cc1C | -26.4% (active) |
| Cc1csc(Nc2nc(-c3ccc(Cl)cc3)nc(C(Cl)(Cl)Cl)n2)n1 | 102% (inactive) |
| Cc1cc(C)nc(NC(N)=NCCc2ccccc2)n1 | 40% (inactive) |
| COc1cc(-c2c(C#N)c(-c3cccs3)nc3c2c(-c2ccccc2)nn3-c2ccccc2)ccc1O | 91.3% (inactive) |
| CN1CCN(c2ccc3nc(-c4[nH]ncc4Nc4ncnc5c4OCCCN5)[nH]c3c2)CC1 | -21.4% (active) |
| COC(=O)[C@]12CC[C@@H](C)[C@H](C)[C@@H]1C1=CC[C@@H]3[C@@]4(C)C[C@@H](O)[C@H](O)[C@@](C)(CO)C4=CC[C@@]3(C)[C@]1(C)CC2 | -40% (active) |
| O=C(NO)c1ccc(Cn2c(=O)n(-c3ccccc3)c(=O)c3ccccc32)cc1 | 33.5% (inactive) |
| COC(=O)[C@]12CC[C@@H](C)[C@H](C)[C@@H]1C1=CC(=O)[C@@H]3[C@@]4(C)C[C@@H](O)[C@H](O)[C@@]5(C)COC(=C45)C[C@@]3(C)[C@]1(C)CC2 | 47.6% (inactive) |
| Cn1cc(-c2csc(-c3cn(CCN)c4ccc(F)cc34)n2)c2cccnc21 | 39.6% (inactive) |
| CN(C)CCCCC(C(=O)CBr)(c1ccccc1)c1ccccc1 | 44.4% (inactive) |
| CC/C=C\C[C@H]1CC=C2C(=O)C=C[C@@H]2CC=CCCCC(=O)O[C@@H](CCCCC)CC=C2C(=O)C=C[C@@H]2CC=CCCCC(=O)O[C@@H](CCCCC)CC=C2C(=O)C=C[C@@H]2CC=CCCCC(=O)O[C@@H](CCCCC)CC=C2C(=O)C=C[C@@H]2CC=CCCCC(=O)O1 | 8.16% [7.9 µM] (active) |
| Cc1ccc(N(CC(=O)Nc2ccc(S(=O)(=O)N3CCC(N4CCCC4)CC3)cc2)S(=O)(=O)c2ccc(Cl)cc2)cc1 | 51% (inactive) |
| Oc1ccc(Nc2ccccc2)cc1 | 101% (inactive) |
| CCCCCCCCNc1cccc2c1C(=O)c1ccccc1C2=O | 105% (inactive) |
| Cc1cc(N(CCCNc2ccnc3cc(Cl)ccc23)Cc2ccco2)nc(N2CCN(C)CC2)n1 | 38.5% (inactive) |
| C=C1C(=O)O[C@H]2[C@H]1CC/C(Cn1cc(-c3ccc(OC)cc3)nn1)=C\CC[C@@]1(C)O[C@@H]21 | -51.1% (active) |
| O=c1[nH]c2c3ccncc3cc(-c3cccc(Cl)c3)c2c2cnccc12 | 70.9% (inactive) |
| O=C1CNCCN1 | 99.7% (inactive) |

| SMILES | growth |
| --- | --- |
| COc1ccc(/C=C/C(=O)NCC(C)O)cc1 (stereo not drawn) | 93.2% (inactive) |
| O=C1Nc2ccccc2/C1=C/c1cn(CCCn2c3ccccc3c(=O)c3ccccc32)c2ccccc12 | 45.8% (inactive) |
| Cn1cc(-c2csc(-c3c[nH]c4ccc(F)cc34)n2)c2cccnc21 | 41.6% (inactive) |
| Cc1cc(Cl)nc(N(CCCNc2ccnc3cc(Cl)ccc23)Cc2ccco2)n1 | 15.3% (inactive) |
| COc1cc(/C=C/c2cc(/C=C/c3ccc(O)c(OC)c3)n(-c3ccc(Cl)cc3)c(=O)n2)ccc1O | 8.57% (active) |
| CC1(c2ccccc2)OC1C(=O)O (stereo not drawn) | 96.8% (inactive) |
| COc1cc(/C=C2\C(=O)N(CC(O)COc3cc(O)c4c(=O)cc(-c5ccccc5)oc4c3)c3ccccc32)cc(OC)c1O (stereo not drawn) | 51.3% (inactive) |
| Oc1cccc2oc(=S)[nH]c12 | 110% (inactive) |
| COc1ccc2c(c1)c(-c1nc(-c3c[nH]c4ncccc34)cs1)cn2CCN | 30.4% (inactive) |
| C=C(C)[C@@H]1CC[C@]2(C(=O)N3CCCNCC3)CC[C@]3(C)[C@H](CC[C@@H]4[C@@]5(C)CCC(=O)C(C)(C)[C@@H]5CC[C@]43C)[C@@H]12 | 93.6% (inactive) |
| Cc1ccc(NC2CC(=O)N(c3c(C)cc(C)cc3C)C2=O)c(C)c1 (stereo not drawn) | 93.9% (inactive) |
| CC1c2ccccc2N(S(=O)(=O)c2ccccc2)C1C (stereo not drawn) | 92.4% (inactive) |
| Nc1ccc(Cl)cn1 | 104% (inactive) |
| Nc1c2c(nc3ccc(Br)cc13)CC(c1ccccc1)CC2=O (stereo not drawn) | 36.7% (inactive) |
| CC(C)(C)n1cc(-c2ccnc(NCCCNS(=O)(=O)c3ccc(Cl)cc3)c2)c(-c2cccc(F)c2)n1 | 69.5% (inactive) |
| COc1cc(/C=N/NC(=S)NNC(=S)NC2CCCCC2)cc(OC)c1OC | 89.9% (inactive) |
| COc1ccc2[nH]c(-c3ccc(Cl)cc3)cc(=O)c2c1 | 102% (inactive) |
| Cc1cc(N(CCCNc2ccnc3cc(Cl)ccc23)Cc2ccco2)nc(Cl)n1 | 51.8% (inactive) |
